Reference: PubChem BioAssay AID2783 (National Center for Advancing Translational Sciences (NCATS), 2010)
Records with an inconclusive call do not appear. The call rests on the fitted dose curve; in most records, active means well fitted inhibition curve with a large enough effect in the polarisation, with a control signal flat (not every such curve was filed as active); inconclusive means small, poorly fitted or top-dose-only effect, or effect the other way, or a change in a side signal; inactive means no such curve, though single readings can be large or run the other way; the % refers to the polarisation.

The compounds below were run against Menin (Homo sapiens) (UniProt O00255) (assay: Confirmation of Inhibitors Targeting the Menin-MLL Interaction in MLL Related Leukemias: Competition With Fluorescein Labeled MLL-derived Peptide). Settings: Fluorescence polarization, fluorescein-MLL peptide displacement from menin; series mostly up to 100 µM; activity change, negative = inhibition: at the top concentration.
Menin (Homo sapiens), sequence (O00255 whole entry, looked up): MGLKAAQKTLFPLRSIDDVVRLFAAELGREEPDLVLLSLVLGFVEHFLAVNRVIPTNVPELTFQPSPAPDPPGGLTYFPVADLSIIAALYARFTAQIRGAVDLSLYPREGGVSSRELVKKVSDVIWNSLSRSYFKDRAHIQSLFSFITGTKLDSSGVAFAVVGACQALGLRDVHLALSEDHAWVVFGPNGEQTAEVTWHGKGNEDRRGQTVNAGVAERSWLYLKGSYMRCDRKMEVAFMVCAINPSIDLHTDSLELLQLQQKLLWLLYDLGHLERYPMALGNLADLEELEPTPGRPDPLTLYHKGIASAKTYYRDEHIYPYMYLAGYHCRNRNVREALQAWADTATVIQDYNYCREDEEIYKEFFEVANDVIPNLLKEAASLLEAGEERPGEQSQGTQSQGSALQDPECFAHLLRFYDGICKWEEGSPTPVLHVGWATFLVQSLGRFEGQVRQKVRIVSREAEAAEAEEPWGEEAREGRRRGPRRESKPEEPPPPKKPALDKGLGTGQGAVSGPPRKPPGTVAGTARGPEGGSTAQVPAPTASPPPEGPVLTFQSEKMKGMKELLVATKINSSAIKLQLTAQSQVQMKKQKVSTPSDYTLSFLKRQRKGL
On the % scale 0 is the no-effect control and ±100 the full control effect.

Activity change, negative = inhibition, inactive:
COc1cccc(C(=O)/C=C/Nc2ccc(S(=O)(=O)Nc3ccc(C(C)=O)cc3)cc2)c1 19.2% [at 288 µM]
CCn1cnc2c1c(=O)n(CC(=O)O)c(=O)n2Cc1ccccc1 -2.36% [at 288 µM]
COc1cc(/C=C2/C(=O)N(c3ccc(Br)cc3)N=C2C)cc(OC)c1OC -0.325% [at 288 µM]
CC1CN(c2c3c(nc4ncnn24)CCCC3)CC(C)O1 (stereo not given) -1.31%
O=C(CCn1nc(-c2ccccc2)ccc1=O)N1CCN(c2ccccn2)CC1 2.46%
C=C(C)[C@@H]1CC=C(CN2CCN(Cc3ccccc3)CC2)CC1 -13.5%
O=C(Nc1ccc2ccccc2c1)c1cn(-c2ccccc2)nc1-c1cccs1 -8.29%
O=C(O)CCC(=O)Nc1ccc(SSc2ccc(NC(=O)CCC(=O)O)cc2)cc1 1.46% [at 288 µM]
COc1cccc(NC(=O)N2CCCc3ccccc32)c1 -1.89%
CCc1ccc(NC(=O)CSc2nc(O)cc(=O)n2C2CCCC2)cc1 -11.7%
CCCC(=O)Nc1cccc(NC(=O)c2ccc([N+](=O)[O-])cc2Cl)c1 0.163% [at 288 µM]
NC(=O)C1CCN(C2=C(Cl)C(=O)c3ccccc3C2=O)CC1 -7.88% [at 288 µM]
COc1cnc(-c2ccccn2)nc1N(C)c1ccccc1 1.97%
CC(=O)c1ccc2c(c1)N(CCCN1CCC(CCO)CC1)c1ccccc1S2 -8.17% [at 50.1 µM]
CCOc1cc(C(c2c(C)[nH][nH]c2=O)c2c(C)[nH][nH]c2=O)cc(Br)c1OC -2.68% [at 288 µM]
Cn1ncc2c(N3CCCCC3)nc(NCCCO)nc21 -12.3%
N=c1oc2ccccc2cc1-c1nc(-c2ccc(Cl)cc2)cs1 5.5%
CC(c1cc2ccccc2s1)N(O)C(N)=O (stereo not given) 3.82% [at 288 µM]
CCCn1c(=O)c(C(=O)Nc2ccccc2C(=O)OCC)c(O)c2ccccc21 -1.38% [at 288 µM]
O=C(CC(Sc1ccc(Br)cc1)C(=O)O)c1ccc(F)cc1 (stereo not given) 1.87% [at 288 µM]
CN1[C@H](CC(=O)c2ccccc2)CCC[C@H]1C[C@@H](O)c1ccccc1 -0.812% [at 288 µM]
Cc1cc2nc(-c3ccc(SCC(=O)Nc4ccc5c(c4)OCCO5)nc3)[nH]c2cc1C 43.2% [at 288 µM]
COc1cc(OC)cc(C(=O)N/N=C/c2ccc(OC)c(COc3ccc4ccccc4c3)c2)c1 -9.2%
O=C(C1=C(O)C(=O)N(CCN2CCOCC2)C1c1cccc(Br)c1)c1cccs1 (stereo not given) 1.3% [at 288 µM]
O=C(CSc1nc(O)cc(=O)n1-c1ccccc1)c1ccc(Br)cc1 -15.8%
CCc1ccc2c(c1)C(NC(C)=O)C(=O)N2CCN1CCOCC1 (stereo not given) -28.6%
C=C(C)CNC(=S)Nc1cccc2cnccc12 -5.17%
O=C(NC1CCN(c2ncccn2)CC1)c1c(F)cccc1F -2.68% [at 288 µM]
COc1cc(O)c(C(=O)c2ccccc2)cc1O 4.39% [at 288 µM]
Cn1c(=O)n(C)c2cc3[nH]cnc3cc21 3.61%
COC(=O)c1ccccc1NC1=C/C(=N\S(=O)(=O)c2ccc(C(=O)O)cc2)c2ccccc2C1=O -16% [at 288 µM]
CN1CCN(CC(=O)Nc2ccc(S(=O)(=O)N(C)C)cc2)CC1 2.22%
COc1ccc(-c2cc(-c3ccc(C)cc3)n[nH]2)c(O)c1 2.76% [at 288 µM]
C/C(=N\NC(=O)c1nnn(-c2nonc2N)c1C)c1ccc(-c2ccccc2)cc1 -9.36%
CCCN1CCN(CC(O)COC(c2ccc(OC)cc2)c2ccc(OC)cc2)CC1 (stereo not given) 1.78%
